Measured values reported in the supplement of paper PMC6555819.

What follows are sequences tested on RARg:RXRa (NR concentration 270 nM, RXRa partner concentration 90 nM) (assay: PBM binding z-score (relative to random genomic background probes); higher = stronger binding; sequences stand for … in GC…GCGATTGACAGCGTAGAATGAAGG).
In short: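 Custom Agilent 4×180K protein-binding microarrays carried double-stranded probes. Their 34-nt variable regions held direct-repeat seeds, single-nucleotide variants, half-site ablations and random human genomic background sequences. Arrays were incubated 1 h with ligand-free nuclear receptor dimers in PBS pH 7.4, 2% milk, 0.02% Triton X-100, 1 mM DTT, 0.2 mg/mL BSA and 0.4 mg/ml salmon testes DNA. Antibodies against each partner (one per run) detected binding, and scanned fluorescence was regression-normalized. Binding z-scores use random background probes as reference.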

First: CCTAGTTGGTCAGGAGGTCACGCACCGGATATGA
Second: ATCTCTAGTTAAAAGTTCAGTGAATCCCGAGGAT
The PBM binding z-score of the first is higher: 5.68 for the first, 1.3 for the second.

Going from CAAACTAGGTCAAGAGGTCAACGTCCGCTTCCCG to CCTAGCAGGCCAACCTGGGTCACTCAAGGCTTGA, the PBM binding z-score falls from 7.92 to 1.54.

First: CCGACTGGGGCAAATGTTACCATACTCAGTACGA
Second: TCTGCTAGGTCACCGATGGTCAGCTAATCTGCTA
The PBM binding z-score of the first is lower: 0.382 for the first, 4.74 for the second.

Going from ACTATTAGTTGACTGAGGGCAACCGATACGACGC to CAAACTAGGTCACAGAAGTCAAAGTCCGTGCGTA, the PBM binding z-score rises from 0.837 to 4.45.

First: AGTAGCAGGCCAAGTTTGGGTCACTCAAACAAAG
Second: TCTGCTTGGTCAGTTGGTCAGCTAACGAGCTGCC
The PBM binding z-score of the first is higher: 2.3 for the first, -0.172 for the second.

Compared with ATATGTAGGTTATCGGGTCATTGAGTTTGCGCAT, CCTTACGGGTCACGAGGATATAGCACGACGAGCG is higher in PBM binding z-score: 3.43 for the first, 5.53 for the second.

Compared with CCGAGTAGGTTATGGGGGATTCAGGCAACGGTGA, TCATATAGGTAATACAGGTGAAACTCGGCATCTA is lower in PBM binding z-score: 1.3 for the first, 0.826 for the second.

Compared with CCGACTGGAGCATAAGGTTACCATAAGCCAGCCC, CCTTACGGGTCATTCCAGGTTATAGCATCGGAGT is higher in PBM binding z-score: 0.447 for the first, 4.52 for the second.

Compared with AGAATGAGGTTACCAAAGATGAGGGAAACGCTTG, GCTTGTATATCAAGGTTAAGAAAGACTAAGCTAA is lower in PBM binding z-score: 1.85 for the first, 0.526 for the second.

Going from TCTAGTTGGTCACGGAGCTCACACACGACGGGTA to GCTTACGGGTCAACGGTTATAGCATGAATAGAAT, the PBM binding z-score rises from 1.04 to 4.92.

Compared with TCTATTTGTTGAAGGGCAACCGACGAGTCCGTTT, ATCGAAAGGTCGACGAGGTGAGCATACACCGTTT is higher in PBM binding z-score: 0.705 for the first, 4.4 for the second.

Going from ACAGACAGGTGAGTGAAGGTAAATCAGCTGGACG to CCTACGGGGCCATTCAGAGGTCATTGATCATATG, the PBM binding z-score rises from 0.297 to 6.22.

First: TCTGCTAGGTGAGTTGGTCAGCTAACGAGCTGCC
Second: AGAATGAGGTTAAGCTCAGGGAAACAGAATACAT
The PBM binding z-score of the first is lower: -0.346 for the first, 2.43 for the second.

First: CGTCCAAGGTGAAAGGTCAGTGAAGAGATGACGG
Second: CCGACTGGGGCATAAGGTTGCCATAAGCCAGCCC
The PBM binding z-score of the first is higher: 6.03 for the first, 0.249 for the second.

First: TGTCATAGTTCAAAGGTAACGTAAGTATCCACAC
Second: CCTAGCAGGCCAATCTGGGTCACTCATGGCTTGA
The PBM binding z-score of the first is higher: 4.15 for the first, 0.859 for the second.

Compared with GATACAGGGTCAGCTGGAGGCCAGAGTATGGAAA, ATACCAAGGTGATCGTGAGGTCGTCGATACTAAC is lower in PBM binding z-score: 6.73 for the first, 2.45 for the second.

First: ATCTCGAGGTAAGACTCAGTTCAGTGAAGAACGC
Second: CGAACGAGGGCATGAGATGATAGCAAATGCCGAT
The PBM binding z-score of the first is lower: 0.254 for the first, 1.28 for the second.

Compared with AGTCAAAGTTCAGGACGAGGTAAGGTAAAGCACG, TGTCGGAGGACACGAAAGGTCAGAGCTCGACATC is higher in PBM binding z-score: 4.56 for the first, 4.97 for the second.

Going from ATCTCTAGGTAAAGATAGTTCAGTGCATGCAAAT to ATCCCTAGGTAAAAGTTCAGTGAATCCCGAGGAT, the PBM binding z-score rises from 0.406 to 1.53.

Compared with CCTTACGGGTAACTGACAGGTTATAGCATTTGGA, CCTGACGGGTCAAGGTTATAGCACGGGTGGTACG is higher in PBM binding z-score: 0.742 for the first, 4.37 for the second.
